36 compounds from PubChem BioAssay (EPA / NIEHS) can be followed below.

Several values for one entry are separate records, joined by “and”; a condition that tells them apart may be missing. Equal values may be shown once. Activity calls are given as the source filed them. Rule for the calls: active = hit-call score of the fitted dose curve at least 0.9, where 1 is the maximum; inactive = score below 0.9.

Read-out in the experiment: Actin alpha 1 (ACTA1), ACTA1 (gene 58)
Nature of the experiment: BSK_MyoF_ACTA1: BioMAP Diversity Plus: MyoF Assay for Actin alpha 1 (ACTA1) Biomarker Activity (AID 2284244). As to conditions: primary human lung fibroblasts. The procedure:
BSK_MyoF is a cell-based, multiplexed-readout assay that uses lung fibroblasts, […], with measurements taken at 24 hours after chemical dosing in a microplate: 96-well plate.BSK_MyoF_ACTA1 is an assay component measured in the BSK_MyoF assay. It measures a-SMA antibody related to regulation of gene expression using ELISA technology.Data from the assay component BSK_MyoF_ACTA1 was analyzed at the endpoint, BSK_MyoF_ACTA1, in the positive analysis fitting direction relative to DMSO as the negative control and baseline of activity. Using a type of binding reporter, gain or loss-of-signal activity can be used to understand protein changes. To generalize the intended target to other relatable targets, this assay endpoint is annotated to the 'cell adhesion molecules' intended target family, where the subfamily is 'actin'.
The levels of cell surface (or secreted, indicated by the prefix "s") biomarker endpoints were measured by ELISA. Overt cytotoxicity to cells in confluent adherent cultures (all systems other than the BT system) was assessed by measuring total protein levels using sulforhodamine B (SRB) staining in parallel cultures at the time of biomarker measurements, indicated as SRB endpoints. For proliferation assays for adherent cell types, individual cell types are cultured at sub-confluence and relative cell numbers quantified by SRB staining at time points optimized for each system (48 h: 3C and CASM3C systems; 72 h: BT and HDF3CGF systems; 96 h: SAg system). SRB was performed by staining cells with 0.1% SRB after fixation with 10% TCA and reading wells at 560 nm.Viability and proliferation of PBMC (T cells) was quantified by Alamar Blue reduction for the SAg and BT systems. For PBMC viability (referred to as PBMC Cytotoxicity within the assay endpoint names), cells were plated (75,000/well in a 96-well plate) and then chemical samples added for 1 h before addition of activators, SEB and TSST-1 (20 ng/mL final concentration each). Cells were incubated for 90 h. Then, Alamar Blue (20 uL/well) (Invitrogen, Cat DAL1100) was added for 6 h, and the plates were read with a fluorescence microplate reader at 546/580 nm (excitation/emission). For PBMC proliferation, cells were plated and activated as above but incubated for only 16 h prior to addition of Alamar Blue. Plates were read after 6 h.
Turning to `CC(C)c1ccc(CO)cc1`, the outcome was inactive.

Consider `NC(=S)Nc1ccccc1`, for which the result was inactive.

Turning to `O=C(O)CCC(F)(C(F)(F)F)C(F)(F)F`, the outcome was inactive.

As to `CCOP(=S)(OCC)Oc1ccc(S(C)=O)cc1` (stereo unspecified), the outcome was inactive.

Take `O=Cc1cccc(Oc2ccccc2)c1`: the outcome was inactive.

In the case of `CC(C)CCCCCCOC(=O)c1ccccc1C(=O)OCCCCCCC(C)C`, the result was inactive.

For `Oc1ccc(-c2ccccc2)cc1`, the outcome was inactive.

For `O=C(O)C(F)(F)C(F)(F)C(F)(F)C(F)(F)C(F)(F)C(F)(F)F`, the outcome was inactive.

For `COC(=O)c1sccc1S(=O)(=O)NC(=O)Nc1nc(C)nc(OC)n1`, the result was inactive.

For the compound `CC1(C)Cc2cccc(O)c2O1`, the result was inactive.

One may read the AC50 as the concentration giving half of the maximal activity seen. `O=C(OC1CCCCC1)c1ccccc1C(=O)OC1CCCCC1`: the AC50 is 12.5 µM (active).

As to `CCOP(=S)(OCC)SCCS(=O)(=O)CC`, the result was inactive.

As for `COC[C@H](C)N(C(=O)CCl)c1c(C)csc1C`, the outcome was inactive.

`COc1cc(OC)nc(NC(=O)NS(=O)(=O)c2ncccc2C(=O)N(C)C)n1`: the result was inactive.

On to `COP(=S)(OC)Oc1ccc(S(=O)(=O)N(C)C)cc1`, for which the outcome was inactive.

As for `COP(=S)(OC)Oc1cc(Cl)c(Cl)cc1Cl`, the AC50 was 31.9 µM (active).

Regarding `Nc1ccc(-c2ccc(N)c(Cl)c2)cc1Cl`, the result was inactive.

Consider `COP(=S)(OC)Oc1ccc(Sc2ccc(OP(=S)(OC)OC)cc2)cc1`, for which the AC50 was 27.4 µM (active).

As to `ClC(Cl)=C(Cl)C(Cl)=C(Cl)Cl`, the AC50 was 3.97 µM (active).

For `OCc1ccco1`, the outcome was inactive.

For the compound `COP(=S)(OC)Oc1c(Cl)cc(C)cc1Cl`, the result was inactive.

Consider `CC(=O)C(Cl)C(=O)N(C)C` (stereo unspecified), for which the outcome was inactive.

In the case of `C(=NC1CCCCC1)=NC1CCCCC1`, the AC50 was 7.21 µM (active).

In the case of `O=[N+]([O-])c1ccc2c3c(cccc13)CC2`, the outcome was inactive.

As for `O=C(O)C(F)(F)C(F)(F)C(F)(F)C(F)(F)C(F)(F)C(F)(F)C(F)(F)C(F)(F)C(F)(F)C(F)(F)F`, the AC50 was 2.74 µM (active) and 2.55 µM (active).

Regarding `Oc1c(I)cc(I)cc1I`, the AC50 was 20 µM (active).

On to `CCOC(=O)/C=C(C)/C=C/C[C@@H](C)CCCC(C)C`, for which the AC50 was 29.6 µM (active).

Turning to `Nc1ncc([N+](=O)[O-])s1`, the outcome was inactive.

On to `BrCCBr`, for which the result was inactive.

As to `CCCCC(CC)CO[N+](=O)[O-]` (stereo unspecified), the result was inactive.

Take `Nc1cccc2ccccc12`: the outcome was inactive.

Consider `CCSC(C)CC1CC(=O)C(C(CC)=NOC/C=C/Cl)=C(O)C1` (stereo unspecified), for which the result was inactive.

With `O=S(=O)(c1ccc(Cl)cc1)c1ccc(Cl)cc1`, the outcome was inactive.

As to `ClC1=C(Cl)[C@]2(Cl)[C@H]3[C@H]([C@H]4C=C[C@H]3C4)[C@@]1(Cl)C2(Cl)Cl`, the AC50 was 8.66 µM (active).

In the case of `CCCCCCCCC(=O)NCc1ccc(O)c(OC)c1`, the result was inactive.

Take `CCNc1nc(NC(C)(C)C)nc(SC)n1`: the outcome was inactive.
